Compounds with a hit are over-represented: about 12% of the library has one in this group of screens.
JMJD2A Tudor: inhibitors of human JMJD2A Tudor domain | AlphaScreen JMJD2A-Tudor / H3K4me3 peptide binding | Potency, µM (top dose mostly 114 µM), actives largely listed as inhibitors | 390,000 tested, 4.4% active | AID 504339; further: nearly all actives have a fitted effect of over 50% in size
HP1b chromo inh: blocks HP1-beta chromodomain binding to methylated histone tails. 390,000 tested, 0.56% active. Potency, µM (highest dose often 114 µM), actives largely listed as inhibitors. AlphaScreen HP1-beta / biotin-H3K9me3 peptide binding. P83916; further: nearly all actives have a fitted effect of over 70% in size
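AlphaScreen: HP1-beta (50 nM) preformed 30 min with biotin-H3(1-18)K9me3 peptide (50 nM) in PBS pH 7.4, 0.01% Tween-20. Compound added for 30 min at RT, then streptavidin donor/nickel chelate acceptor beads (10 ug/mL) for 30 min.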
PLK1 PBD block: inhibitors of human PLK1 polo-box domain binding; P53350; Plk1 PBD binding of FITC phosphopeptide, fluorescence polarization; Potency, µM, hits mostly inhibitors; 360,000 tested, 2.8% active; AID 720504; further: series mostly up to about 57 µM; nearly all actives have a fitted effect of over 65% in size
PI5P4K alpha inh: inhibitors of human PI5P4K alpha. P48426. PI5P4Kalpha enzyme, ADP-Glo luminescence, 60 min; hits give low values. max response, %. 330,000 tested, 1.2% active; active means max response of -50% or lower; inconclusive means between -30% and -50%; inactive means -30% or higher; further: value at the top dose of about 77 µM
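Reactions run in 0.038 M HEPES pH 7.4, 0.28 mM EGTA, 0.1% CHAPS and 5% DMSO, with PI5P4Kalpha, substrate, compound and 5 microM ATP final, one hour at room temperature. Readout is ADP-Glo luminescence.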
BAZ2B block: inhibitors of human BAZ2B bromodomain | Q9UIF8 | AlphaScreen BAZ2B-H3K14Ac peptide displacement | Potency, µM (doses to about 114 µM), most hits filed as inhibitors | 360,000 tested, 4.4% active; further: nearly all actives have a fitted effect of over 60% in size
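Protein-peptide AlphaScreen: BAZ2B 50 nM, b-H3K14Ac 50 nM, 1x PBS pH 7.4 + 0.01% Tween-20. Preincubation 30 min RT; cpd 30 min RT (top 110 uM); beads 20 min RT, light-protected.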
G9a block: blocks human histone lysine methyltransferase G9a. Potency, µM (series often up to 102 µM), actives largely listed as inhibitors. G9a H3K9 monomethylation, AlphaScreen, 2 h. Q96KQ7. 350,000 tested, 8.8% active; further: nearly all actives have a fitted effect of over 75% in size
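Methyltransferase reactions run at room temperature for 2 h (20 nM enzyme, 500 nM biotin-H3K9 peptide, 20 uM SAM) after a 15 min compound preincubation; product detected by AlphaScreen beads and anti-H3K9me1 antibody.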
Large screens that a line does not name were inactive. Unless noted, the call rests on the fitted dose curve; in most records, active means well fitted curve in the direction sought with a large enough effect; inconclusive means small, poorly fitted or top-dose-only effect, or another doubt; inactive means no such curve, though single readings can be large; an effect the other way counts as inactive or inconclusive.

COC(=O)[C@H](C)NC(=O)/C=C/c1ccc(OC)cc1	G9a block 71µM
CC(C)Cn1c(=O)[nH]c2ccccc21	none
C#CCOCCOCCOCCNc1nc(N2CCN(C(=O)CCCCCCCCCCNC(=O)[C@@H](CCSC)n3cc(CCO)nn3)CC2)nc(N2CCN(C(=O)CCCCCCCCCCNC(=O)[C@H](CCSC)n3cc(CCO)nn3)CC2)n1	none
Cn1c(=O)[nH]c(NC2CCCCC2)c([N+](=O)[O-])c1=O	none
O=C(O)COc1ccccc1/C=C1\SC(=S)N(NC(=O)c2ccccc2O)C1=O	JMJD2A Tudor 3.2µM, PI5P4K alpha inh inconclusive, BAZ2B block 14µM
O=C(N/N=C\C=C\c1ccco1)c1cncc(Br)c1	PLK1 PBD block inconclusive, PI5P4K alpha inh -53, G9a block inconclusive
Cc1ccc(C(=O)/C=C/NNC(=O)c2ccccc2O)cc1	JMJD2A Tudor inconclusive, BAZ2B block 50µM
CCOC(=O)N1CCN(S(=O)(=O)c2ccc(C(=O)NNc3nc4ccc(Cl)cc4s3)cc2)CC1	G9a block 79µM
O=C(COC(=O)c1ccc(O)cc1)Nc1ccc(S(=O)(=O)N2CCOCC2)cc1	none (no result: BAZ2B block, G9a block)
O=C(COc1ccccc1)NCC(c1ccco1)N1CCN(c2ccccc2)CC1 (centres undefined)	JMJD2A Tudor inconclusive, G9a block 44.7µM
CC(C(=O)Nc1ccccc1-c1ccccc1)N(C)Cc1nc2ccccc2c(=O)[nH]1 (centres undefined)	HP1b chromo inh inconclusive, PLK1 PBD block 6.7µM
COc1cc(CCC(=O)N2CCN(c3cccc(C)c3C)CC2)cc(OC)c1OC	none
COc1ccc(-c2csc(NC(=O)CSc3n[nH]c(N)n3)n2)cc1	JMJD2A Tudor 10µM, HP1b chromo inh 79µM, PLK1 PBD block 27µM, G9a block 8.9µM
NC(=O)c1ccc(-n2nnnc2Oc2ccccc2)cc1	JMJD2A Tudor inconclusive, PLK1 PBD block 24µM (no result: PI5P4K alpha inh)
CCCN1C(=O)c2ccccc2NC1c1ccc(OC)c(COc2ccc([N+](=O)[O-])c(C)c2)c1 (centres undefined)	JMJD2A Tudor inconclusive (no result: PLK1 PBD block, PI5P4K alpha inh, BAZ2B block, G9a block)
Cc1ccc(S(=O)(=O)N2CCOCC2)cc1NC(=O)CNC1CCCC1	JMJD2A Tudor 5µM (no result: G9a block)
COc1ccc(N2CC(C(=O)Nc3nnc(SCC(=O)NC4CCCC4)s3)CC2=O)cc1 (centres undefined)	JMJD2A Tudor inconclusive, PLK1 PBD block inconclusive, G9a block 32µM
Cc1cc(C)c(NC(=O)CN(C2CCCCC2)C2CCCCC2)c(C)c1	none (no result: PI5P4K alpha inh)
CC(=O)Oc1cccc(/C=C2\C=C(c3ccc(C)cc3)OC2=O)c1	JMJD2A Tudor inconclusive, PLK1 PBD block 19µM, G9a block inconclusive
COc1ccc(C2C(C(=O)c3ccco3)=C(O)C(=O)N2c2nnc(C)s2)cc1OC (centres undefined)	JMJD2A Tudor 25µM, G9a block 50µM
O=C(NCc1ccc(Cl)cc1)C(=O)Nc1nccs1	G9a block 50.1µM
C=CCN(CC=C)C(=S)NC(=O)/C=C/c1ccccc1	JMJD2A Tudor 22µM, HP1b chromo inh inconclusive, PLK1 PBD block 15µM
CC(=O)Nc1ccc(NC(=O)Cc2ccc(S(=O)(=O)N3CCCCC3)s2)cc1	JMJD2A Tudor inconclusive, PI5P4K alpha inh inconclusive, BAZ2B block inconclusive, G9a block inconclusive
Oc1cccc(Nc2cc(-c3ccccc3)ncn2)c1	BAZ2B block 50µM, G9a block inconclusive (no result: PLK1 PBD block, PI5P4K alpha inh)
CC(=O)c1sc(NC(=O)C2CSC3(C)CCC(=O)N23)nc1-c1ccccc1 (centres undefined)	G9a block inconclusive
Cc1ccc(C)c(OCCCCN2CCNCC2)c1C	G9a block inconclusive
Cc1cc(C)c(N2C(=O)CC(Sc3ccccc3N)C2=O)c(C)c1 (centres undefined)	PLK1 PBD block inconclusive (no result: JMJD2A Tudor, HP1b chromo inh, BAZ2B block, G9a block)
Cc1nc(C)c(C(=O)Nc2ncc([N+](=O)[O-])s2)o1	JMJD2A Tudor inconclusive, PLK1 PBD block 26.7µM, PI5P4K alpha inh inconclusive, BAZ2B block inconclusive, G9a block 10µM
COC(=O)Cn1c(O)c(N=NC(=O)CNC(=O)c2ccncc2)c2ccccc21	none
COc1cccc(C(=O)Nc2cc(Cl)c(O)c(Cl)c2)c1	PI5P4K alpha inh inconclusive, G9a block 45µM
CCc1ccc2c(c1)C(=O)c1ccccc1C2=O	JMJD2A Tudor inconclusive, HP1b chromo inh inconclusive, BAZ2B block inconclusive, G9a block inconclusive
Cc1noc(C)c1-c1ccc2ncnc(N3CCOCC3)c2c1	none (no result: JMJD2A Tudor, HP1b chromo inh, PLK1 PBD block, PI5P4K alpha inh, BAZ2B block)
